Values joined by “and” are separate entries in the source; they are usually repeats but may differ in a detail not shown here. Equal values may be shown once. Results filed as inconclusive are left out. Active and inactive are the calls of the source. Unless noted, the call rests on the fitted dose curve; in most records, active means well fitted curve in the direction sought with a large enough effect; inconclusive means small, poorly fitted or top-dose-only effect, or another doubt; inactive means no such curve, though single readings can be large; an effect the other way counts as inactive or inconclusive.

Experiment [1] concerns the target Luciferin 4-monooxygenase (Photinus pyralis) (UniProt P08659). As to the kind of experiment: Biochemical firefly luciferase enzyme assay for NPC (AID 624030).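 Further: purified P. pyralis luciferase at 10 nM with luciferin and ATP substrate; 0% = DMSO and -100% = full luciferase inhibition by PTC124 control; nearly all actives have a fitted effect of over 70% in size.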 In outline:
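Counter-screen for direct inhibition of the luciferase enzyme by approved-drug library compounds, run at 10 nM enzyme in 50 mM Tris acetate (final). Luminescence was read within 5 min of enzyme-buffer addition and normalized to PTC124 versus DMSO (0%).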

For another experiment, the system named is astro. Description: Drug repurposing screens with cells derived from glioblastoma tumor samples (AID 1345199). Further: nearly all actives have a fitted effect of over 40% in size. Further: potency means the concentration at half of the fitted maximal effect. Particulars: viability, ATP luminescence, 48 h; series mostly up to 45.9 µM. In outline: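 Primary testing used CD133+ neurospheres from four GBM patients, seven concentrations, 48 h exposure and ATP-based viability; confirmation added three slower-growing patient lines.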

The target of experiment [2] is Cytochrome P450 3A4 (Homo sapiens) (UniProt P08684). As to the kind of experiment: qHTS Assay for Activators of Cytochrome P450 3A4 (AID 885). Further: nearly all actives have a fitted effect of over 65% in size. In outline: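 Human CYP3A4 dealkylates Luciferin-PPXE to luciferin, which luciferase detection converts to light. Substrate was at its KM (25uM), buffer 200mM KPO4, reaction 60 min at RT.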
Sequence of Cytochrome P450 3A4 (Homo sapiens) (P08684 whole entry, looked up): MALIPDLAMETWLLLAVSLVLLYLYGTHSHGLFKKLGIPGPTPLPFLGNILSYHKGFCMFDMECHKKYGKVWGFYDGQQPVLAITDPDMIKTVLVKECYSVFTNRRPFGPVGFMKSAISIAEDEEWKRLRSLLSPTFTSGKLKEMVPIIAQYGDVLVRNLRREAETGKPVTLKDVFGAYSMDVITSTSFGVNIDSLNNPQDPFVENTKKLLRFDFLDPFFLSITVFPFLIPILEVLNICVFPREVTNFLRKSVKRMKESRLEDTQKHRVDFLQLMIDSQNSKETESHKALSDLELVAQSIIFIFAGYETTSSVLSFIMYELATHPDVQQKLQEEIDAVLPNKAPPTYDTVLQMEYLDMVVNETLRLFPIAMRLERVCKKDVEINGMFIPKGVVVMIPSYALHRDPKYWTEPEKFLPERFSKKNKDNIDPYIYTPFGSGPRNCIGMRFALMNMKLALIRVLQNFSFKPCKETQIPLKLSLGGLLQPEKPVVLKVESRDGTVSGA
(In general: qHTS replaces the single test concentration by a dilution series.)

Experiment [3] concerns Zika virus NS2B-NS3 protease. As to the kind of experiment: Primary screen GU AMC qHTS for Zika virus inhibitors (AID 1347154). Further: nearly all actives have a fitted effect of over 70% in size. Further: potency means the concentration at half of the fitted maximal effect.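 On activity change, negative = inhibition: 0% = no-inhibitor control and -100% = no-enzyme control.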 In outline: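 Unlinked Zika NS2B hydrophilic domain/NS3 protease domain noncovalent complex (25 nM final) in 10 mM Tris-HCl pH 8.0, 0.01% Tween 20, with AMC peptide substrate. Fluorescence (ex 340, em 450 nm) change over 15 min, room temperature; percent inhibition fitted to 4-parameter Hill equation.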

Experiment [4] has as its target Ubiquitin carboxyl-terminal hydrolase 1 (Homo sapiens) (UniProt O94782). Description: Inhibitors of USP1/UAF1: Pilot qHTS (AID 504865).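 Further: rhodamine fluorescence freed from ubiquitin-rhodamine substrate followed over time; top concentration of the series differs between compounds; on the % scale 0 is the no-effect control and ±100 the full control effect; nearly all actives have a fitted effect of over 35% in size.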 In a few lines: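 In 50mM HEPES pH 7.8 containing 0.5mM EDTA, 1mM TCEP, 0.1 mg/ml BSA and 0.01% Tween-20, 1nM USP1/UAF1 is exposed to compound for 15 min, then Ub-Rho (150nM final) is added and fluorescence is read over time.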
For experiment [5], the target named is Cytochrome P450 2D6 (Homo sapiens) (UniProt P10635). As to the kind of experiment: Cytochrome P450 family 2 subfamily D member 6 (CYP2D6) small molecule antagonists: luciferase biochemical (cell-free) qHTS assay (AID 1645840; active means well fitted curve in the direction sought with a large enough effect in the repeat runs; an effect the other way counts as inactive or inconclusive; further: nearly all actives have a fitted effect of over 55% in size; further: potency means the concentration at half of the fitted maximal effect; on activity change, negative = inhibition: on the % scale 0 is the no-effect control and ±100 the full control effect). In a few lines: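 P450-Glo CYP2D6 system: proluciferin substrate converted by enzyme to luciferin, read by luminescence proportional to activity. Enzyme-substrate mix with compound 10 min at room temperature, then NADPH regeneration 1 h before detection reagent.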
Sequence of Cytochrome P450 2D6 (Homo sapiens) (P10635 whole entry, looked up): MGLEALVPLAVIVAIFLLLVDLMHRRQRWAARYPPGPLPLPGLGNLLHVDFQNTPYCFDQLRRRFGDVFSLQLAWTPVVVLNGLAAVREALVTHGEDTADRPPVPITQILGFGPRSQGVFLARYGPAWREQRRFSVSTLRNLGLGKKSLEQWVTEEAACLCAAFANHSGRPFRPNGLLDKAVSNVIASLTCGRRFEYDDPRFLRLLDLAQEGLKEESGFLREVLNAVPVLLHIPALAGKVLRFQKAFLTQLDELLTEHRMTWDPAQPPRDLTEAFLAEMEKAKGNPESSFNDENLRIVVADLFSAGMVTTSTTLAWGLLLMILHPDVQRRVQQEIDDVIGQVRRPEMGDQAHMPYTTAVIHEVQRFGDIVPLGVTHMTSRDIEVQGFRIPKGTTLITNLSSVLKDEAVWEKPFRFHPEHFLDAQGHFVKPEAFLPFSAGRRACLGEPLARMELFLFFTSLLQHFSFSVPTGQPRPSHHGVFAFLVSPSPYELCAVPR

The target in experiment [6] is Cytochrome P450 2C9 (Homo sapiens) (UniProt P11712). Description: Cytochrome P450 family 2 subfamily C member 9 (CYP2C9) small molecule antagonists: luciferase biochemical (cell-free) qHTS assay (AID 1645842; active means well fitted curve in the direction sought with a large enough effect in the repeat runs; an effect the other way counts as inactive or inconclusive; further: nearly all actives have a fitted effect of over 55% in size; further: potency means the concentration at half of the fitted maximal effect; on activity change, negative = inhibition: on the % scale 0 is the no-effect control and ±100 the full control effect). In a few lines: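 P450-Glo CYP2C9 system: proluciferin substrate with enzyme in mix containing 0.4% BSA, 10 min at room temperature, then NADPH regeneration solution added and incubated 1 h at 37C. Detection reagent stopped reaction; luminescence read after 20 min as RLU.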
Sequence of Cytochrome P450 2C9 (Homo sapiens) (P11712 whole entry, looked up): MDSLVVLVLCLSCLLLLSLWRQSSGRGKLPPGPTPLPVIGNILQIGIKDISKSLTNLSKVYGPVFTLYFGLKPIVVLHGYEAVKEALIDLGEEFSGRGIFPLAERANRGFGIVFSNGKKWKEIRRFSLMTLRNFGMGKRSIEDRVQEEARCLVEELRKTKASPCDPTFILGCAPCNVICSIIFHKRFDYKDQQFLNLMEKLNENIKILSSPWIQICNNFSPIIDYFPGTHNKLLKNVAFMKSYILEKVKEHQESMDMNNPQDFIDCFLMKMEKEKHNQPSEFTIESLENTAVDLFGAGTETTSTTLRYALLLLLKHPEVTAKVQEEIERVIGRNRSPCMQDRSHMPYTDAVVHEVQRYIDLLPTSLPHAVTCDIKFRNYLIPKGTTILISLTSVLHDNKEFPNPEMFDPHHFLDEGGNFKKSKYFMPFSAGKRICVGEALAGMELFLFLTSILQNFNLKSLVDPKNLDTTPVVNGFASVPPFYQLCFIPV

Experiment [7] can be described thus: Primary qHTS for small molecule stabilizers of the endoplasmic reticulum resident proteome: Secreted ER Calcium Modulated Protein (SERCaMP) assay (AID 1508630). Further: on the % scale 0 is the no-effect control and ±100 the full control effect. In a few lines:
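The SH-SY5Y reporter protocol was run at 3 concentrations up to 38.3 uM (primary) or 11 concentrations (follow-up): 16 h compound, 100 nM thapsigargin for 4 h, then extracellular luciferase luminescence.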

Experiment [8] addresses Catechol O-methyltransferase (Homo sapiens) (UniProt P21964). As to the kind of experiment: Confirmatory Screen for Target Class Profiling of Small Molecule Inhibitors of Methyltransferases (AID 1745852; calls by dose curve; further: potency means the concentration at half of the fitted maximal effect; on activity change, negative = inhibition: on the % scale 0 is the no-effect control and ±100 the full control effect). As to conditions: MTase-Glo luminescence, SAH detection, recombinant enzyme; measured here: COMT max response; stronger effect = lower value.
The target in experiment [9] is Guanidinoacetate N-methyltransferase (Homo sapiens) (UniProt Q14353). The description is as above. As to conditions: activity change, negative = inhibition: at 57.3 µM (top of the series) unless noted.
Experiment [10] concerns the target Nicotinamide N-methyltransferase (Homo sapiens) (UniProt P40261). Described as above. As to conditions: MTase-Glo luminescence, SAH detection, recombinant enzyme; measured here: NNMT max response; stronger effect = lower value.
For experiment [11], the target named is Phenylethanolamine N-methyltransferase (Homo sapiens) (UniProt P11086). The description is as above. Particulars: MTase-Glo luminescence, SAH detection, recombinant enzyme; measured here: PNMT max response; stronger effect = lower value.
Sequence of Phenylethanolamine N-methyltransferase (Homo sapiens) (P11086 whole entry, looked up): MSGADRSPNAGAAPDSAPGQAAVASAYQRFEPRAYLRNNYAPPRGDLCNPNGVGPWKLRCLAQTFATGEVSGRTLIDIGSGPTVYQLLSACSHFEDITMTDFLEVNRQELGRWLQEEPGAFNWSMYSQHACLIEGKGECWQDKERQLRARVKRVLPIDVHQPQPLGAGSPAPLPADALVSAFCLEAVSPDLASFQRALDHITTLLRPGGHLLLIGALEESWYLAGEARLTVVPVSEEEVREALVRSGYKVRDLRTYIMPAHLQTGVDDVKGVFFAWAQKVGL

Sequence of Luciferin 4-monooxygenase (Photinus pyralis) (P08659 whole entry, looked up): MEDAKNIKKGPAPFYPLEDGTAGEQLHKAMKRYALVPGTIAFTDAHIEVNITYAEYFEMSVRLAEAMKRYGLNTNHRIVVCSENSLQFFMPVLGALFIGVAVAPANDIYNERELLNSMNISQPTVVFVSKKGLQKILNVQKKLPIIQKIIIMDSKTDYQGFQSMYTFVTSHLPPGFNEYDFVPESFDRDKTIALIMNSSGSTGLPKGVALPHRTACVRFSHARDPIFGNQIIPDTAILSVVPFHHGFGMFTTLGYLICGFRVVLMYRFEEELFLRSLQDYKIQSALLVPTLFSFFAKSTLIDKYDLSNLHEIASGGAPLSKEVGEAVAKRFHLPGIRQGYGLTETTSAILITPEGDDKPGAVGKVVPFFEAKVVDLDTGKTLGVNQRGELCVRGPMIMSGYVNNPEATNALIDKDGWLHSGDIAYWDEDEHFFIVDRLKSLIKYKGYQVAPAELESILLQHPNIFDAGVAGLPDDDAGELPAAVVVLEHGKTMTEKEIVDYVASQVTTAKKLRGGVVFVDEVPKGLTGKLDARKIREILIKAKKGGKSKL
Sequence of Catechol O-methyltransferase (Homo sapiens) (P21964 whole entry, looked up): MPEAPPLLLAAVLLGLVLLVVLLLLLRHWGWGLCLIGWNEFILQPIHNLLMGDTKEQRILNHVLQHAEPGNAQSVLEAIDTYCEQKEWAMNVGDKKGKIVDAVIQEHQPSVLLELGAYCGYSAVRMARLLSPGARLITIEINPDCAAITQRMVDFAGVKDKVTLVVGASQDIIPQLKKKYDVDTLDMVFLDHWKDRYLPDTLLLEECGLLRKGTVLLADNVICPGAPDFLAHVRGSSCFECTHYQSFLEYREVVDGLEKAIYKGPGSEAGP
Sequence of Nicotinamide N-methyltransferase (Homo sapiens) (P40261 whole entry, looked up): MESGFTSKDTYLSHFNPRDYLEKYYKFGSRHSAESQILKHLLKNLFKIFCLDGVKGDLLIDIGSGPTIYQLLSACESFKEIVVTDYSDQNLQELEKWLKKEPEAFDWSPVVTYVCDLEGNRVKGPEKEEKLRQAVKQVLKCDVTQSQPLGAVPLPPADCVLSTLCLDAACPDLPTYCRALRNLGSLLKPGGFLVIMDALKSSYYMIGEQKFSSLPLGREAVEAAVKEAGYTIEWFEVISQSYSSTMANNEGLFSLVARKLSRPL
Sequence of Ubiquitin carboxyl-terminal hydrolase 1 (Homo sapiens) (O94782 whole entry, looked up): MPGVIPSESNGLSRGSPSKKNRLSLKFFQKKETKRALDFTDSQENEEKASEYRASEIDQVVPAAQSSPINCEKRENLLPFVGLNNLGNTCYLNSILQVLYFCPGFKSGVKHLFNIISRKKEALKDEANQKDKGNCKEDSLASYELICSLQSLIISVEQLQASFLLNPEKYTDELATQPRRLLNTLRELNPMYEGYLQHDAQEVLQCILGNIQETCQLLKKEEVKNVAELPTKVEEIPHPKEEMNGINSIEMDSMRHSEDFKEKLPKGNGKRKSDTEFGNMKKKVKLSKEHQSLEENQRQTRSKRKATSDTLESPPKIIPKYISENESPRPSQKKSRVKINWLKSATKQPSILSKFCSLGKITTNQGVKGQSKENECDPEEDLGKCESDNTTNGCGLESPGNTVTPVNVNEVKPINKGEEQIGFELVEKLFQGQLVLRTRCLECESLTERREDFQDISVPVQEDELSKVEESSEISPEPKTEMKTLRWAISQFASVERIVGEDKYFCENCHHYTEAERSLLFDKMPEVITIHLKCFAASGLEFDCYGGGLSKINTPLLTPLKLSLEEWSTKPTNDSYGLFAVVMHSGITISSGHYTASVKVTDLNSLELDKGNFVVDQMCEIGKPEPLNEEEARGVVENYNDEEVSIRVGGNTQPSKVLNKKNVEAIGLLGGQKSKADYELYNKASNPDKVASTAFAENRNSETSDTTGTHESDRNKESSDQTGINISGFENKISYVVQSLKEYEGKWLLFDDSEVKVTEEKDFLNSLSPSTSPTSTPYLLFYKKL

As for `CC1(C)N=C(N)N=C(N)N1c1ccc(Cl)cc1`, the Potency result (in experiment [1]; in the experiment with astro) was “inactive” in each case.
Regarding `CS(=O)(=O)CCNCc1nc(-c2ccc3ncnc(Nc4ccc(OCc5cccc(F)c5)c(Cl)c4)c3c2)cs1`, the Potency result in experiment [2] and in experiment [3] was “inactive” each time.
For `CN1CCN(CCC=C2c3ccccc3Sc3ccc(S(=O)(=O)N(C)C)cc32)CC1`, the Potency result in experiment [2], in experiment [4] and in [1] was “inactive” each time. In addition, the Potency in the experiment on astro was 31.6 µM (active).
`C=C1C(=O)O[C@H]2[C@H]1CC/C(C)=C\CC[C@@]1(C)O[C@@H]21`: the Potency in the experiment with astro was 20 µM (active).
Same read-out and setting: with `N[C@@H](C(=O)N[C@@H]1C(=O)N2C(C(=O)O)=C(CSc3cn[nH]n3)CS[C@H]12)c1ccc(O)cc1` the entry was “inactive”.
Turning to `NC(=O)c1sc(-c2ccsc2)cc1N`, in experiment [3], the Potency entry was “inactive”.
On to `CCOC(=O)CCC(=O)O[C@H]1[C@H](O[C@@H]2[C@@H](C)[C@H](O[C@H]3C[C@@](C)(OC)[C@@H](O)[C@H](C)O3)[C@@H](C)C(=O)O[C@H](CC)[C@@](C)(O)[C@H](O)[C@@H](C)C(=O)[C@H](C)C[C@@]2(C)O)O[C@H](C)C[C@@H]1N(C)C`, for which the Potency entry in the experiment with astro is “inactive”.
Consider `NCCNCCN`, for which the Potency entry with astro was “inactive”.
Consider `CCOC(=O)CN[C@@H](C(=O)N1CC[C@H]1C(=O)NCc1ccc(/C(N)=N/O)cc1)C1CCCCC1`, for which the Potency result (in experiment [1]; in the experiment with astro) was “inactive” throughout.
As for `CCC(=O)O[C@H]1CC[C@H]2[C@@H]3CCc4cc(O)ccc4[C@H]3CC[C@]12C`, the Potency with astro is 12.6 µM (active).
For `CCCCCCCCCCCCCCCCSCC(COC)COP(=O)([O-])OCC[N+](C)(C)C` (stereo unspecified), the Potency result (in [1]; with astro) was “inactive” in each case.
As to `CCN(CC)C(=O)c1cc(S(=O)(=O)Cc2ccccc2)c(N2CCC(c3ccccc3)CC2)cc1N(CC)CCN(C)C`, the Potency with astro is 12.6 µM (active).
As to `C#Cc1cccc(Nc2ncnc3cc(OC)c(OC)cc23)c1`, the Potency entry in experiment [3] is “inactive”.
For the molecule `CCCCCCCC[N+](C)(C)CCCCCCCC`, the Potency result in experiment [1] and in experiment [6] was “inactive” in each case. Besides, the Potency in experiment [5] was 0.674 µM (active); in the experiment on astro it was 20 µM (active) and 12.6 µM (active).
As for `CC[C@@]1(O)C[C@H](O[C@H]2C[C@H](N(C)C)[C@H](O[C@H]3C[C@H](O)[C@H](O[C@H]4CCC(=O)[C@H](C)O4)[C@H](C)O3)[C@H](C)O2)c2c(cc3c(c2O)C(=O)c2c(O)cccc2C3=O)[C@H]1C(=O)OC`, the Potency in the experiment with astro is 0.447 µM (active).
For `C=CC(=O)c1ccc2ccccc2c1`, the Potency result in [2], in experiment [3] and in experiment [7] was “inactive” throughout.
Consider `CCCCCCCCCCCCC/C=C/[C@@H](O)[C@H](CO)N(C)C`, for which the activity change, negative = inhibition in experiment [3] is 11% [at 6.83 µM] (inactive) and 6.76% [at 6.83 µM] (inactive); in experiment [7], -20.6% [at 3.88 µM] (inactive).
As to `COc1ccc(C(=O)Nc2sc3c(c2C(N)=O)CCCC3)cc1OC`, the Potency result in experiment [3] and in experiment [7] was “inactive” in each case.
Turning to `COc1cc(/C=C(\C#N)C(N)=O)cc(CSc2nc3ccccc3s2)c1O`, the Potency entry in [2], in experiment [3] and in experiment [7] was “inactive” each time.
For the molecule `C[N+]1(C)CCN(CC(O)(c2ccccc2)C2CCCCC2)CC1` (stereo unspecified), in the experiment with astro, the Potency entry is “inactive”.
In the case of `O=c1[nH]ccc2c(S(=O)(=O)N3CCCNCC3)cccc12`, the Potency in [3] is 26.7 µM (active).
Regarding `Nc1ncnc2c1c(I)cn2C1OC(CO)C(O)C1O` (stereo unspecified), the Potency entry in experiment [4], in experiment [3] and in experiment [7] was “inactive” in each case. For the same molecule, the activity is -96.2% in [8], -88.4% in experiment [10] and -97.6% in [11]. Further, in experiment [9], the Potency is 12.1 µM (active).
Regarding `CN(CC(=O)N1CCOCC1)Cc1c(Cl)cccc1NC(=O)c1ccccc1`, the Potency result (in experiment [1]; with astro) was “inactive” throughout.
With `Cc1nc2c(O)cccc2c(=O)[nH]1`, the Potency entry in experiment [4], in [3] and in experiment [7] was “inactive” each time.
Regarding `CC(C)n1nc(-c2ccc(NC(=O)Nc3cccc(C(F)(F)F)c3)cc2)c2c(N)ncnc21`, the results for the activity in experiment [8], in experiment [10] and in [11] were -1.63%, -74.3% and -1.08%, respectively. In addition, in experiment [9], the activity change, negative = inhibition stood at 0%.
The corresponding values for `CC(C)n1cc(-c2ccc(Oc3ccccc3)cc2)c2c(N)ncnc21` are -15%, -34.7%, -60.7% and -8.59%.
In the case of `COc1cc(OC)c2ccc(=O)oc2c1`, the Potency result in experiment [2] and in experiment [4] was “inactive” throughout.
Consider `CC1CN(CC(=O)Nc2ccc3c(c2)Cc2cccc(-c4cc(=O)cc(N5CCOCC5)o4)c2S3)CC(C)O1` (stereo unspecified), for which, in experiment [5], the Potency entry is “inactive”. For the same molecule, the Potency in [6] was 2.68 µM (active).

The values are drawn from PubChem BioAssay (NCATS).
